Measured values taken from publication PMC11062922 (Nature Chemical Biology, 2023).
Where two headings read alike, the source gives them in different places.

Tests used:
Set-up in all cases: species or system human, MV4-11 + K-562 + COLO205 + SK-N-BE2 + OVCAR-8
AURKB = conditions: read-out: apparent Kd, n = 1
CAMK2B = conditions: read-out: apparent Kd, compound concentrations: 100 nM and 1000 nM (sheet 'Samples'), n = 1
EIF2AK1 = conditions: read-out: apparent Kd; compound concentrations: 100 nM and 1000 nM (sheet 'Samples'), CATDS: 6.5022580640831398E-2; n = 1
MAP2K5 = conditions: read-out: apparent Kd; compound concentrations: 100 nM and 1000 nM (sheet 'Samples'), CATDS: 0.13171106930199999; n = 1
MAP3K4 = conditions: read-out: apparent Kd; compound concentrations: 100 nM and 1000 nM (sheet 'Samples'), CATDS: 6.3313755179161796E-2; n = 1
MAP4K2 = conditions: read-out: apparent Kd; compound concentrations: 100 nM and 1000 nM (sheet 'Samples'), CATDS: 8.0363217180658503E-2; n = 1
MAP4K3 = conditions: read-out: apparent Kd; compound concentrations: 100 nM and 1000 nM (sheet 'Samples'), CATDS: 7.0061337897802001E-2; n = 1
NEK2 = conditions: read-out: apparent Kd; compound concentrations: 100 nM and 1000 nM (sheet 'Samples'), CATDS: 7.0707362303254903E-2; n = 1
PTK6 = conditions: read-out: apparent Kd; compound concentrations: 100 nM and 1000 nM (sheet 'Samples'), CATDS: 9.6831640225396698E-2; n = 1
RIPK3 = conditions: read-out: apparent Kd; compound concentrations: 100 nM and 1000 nM (sheet 'Samples'), CATDS: 5.9468743018389697E-2; n = 1
STK3 = conditions: read-out: apparent Kd; compound concentrations: 100 nM and 1000 nM (sheet 'Samples'), CATDS: 6.0873779479402902E-2; n = 1
STK4 = conditions: read-out: apparent Kd; compound concentrations: 100 nM and 1000 nM (sheet 'Samples'), CATDS: 7.2736683737858396E-2; n = 1
YES1 = conditions: read-out: apparent Kd; compound concentrations: 100 nM and 1000 nM (sheet 'Samples'), CATDS: 8.4422564435587905E-2; n = 1
AURKA = conditions: read-out: apparent Kd; compound concentrations: 100 nM and 1000 nM (sheet 'Samples'), CATDS: 0.171682106860061; n = 1
CDC42 = conditions: read-out: apparent Kd; compound concentrations: 100 nM and 1000 nM (sheet 'Samples'), CATDS: 0.132933221213999; n = 1
GSK3A = conditions: read-out: apparent Kd; compound concentrations: 100 nM and 1000 nM (sheet 'Samples'), CATDS: 0.398799931633807; n = 1
GSK3B = conditions: read-out: apparent Kd; compound concentrations: 100 nM and 1000 nM (sheet 'Samples'), CATDS: 0.29957385679939402; n = 1
DDR1 = conditions: read-out: apparent Kd; compound concentrations:100 nM and 1000 nM (sheet 'Samples'); n = 1
DDR2 = conditions: read-out: apparent Kd; compound concentrations:100 nM and 1000 nM (sheet 'Samples'); n = 1
EPHA7 = conditions: read-out: apparent Kd; compound concentrations:100 nM and 1000 nM (sheet 'Samples'); n = 1
EPHB6 = conditions: read-out: apparent Kd; compound concentrations:100 nM and 1000 nM (sheet 'Samples'); n = 1
FLT3 = conditions: read-out: apparent Kd; compound concentrations:100 nM and 1000 nM (sheet 'Samples'); n = 1
FLT4 = conditions: read-out: apparent Kd; compound concentrations:100 nM and 1000 nM (sheet 'Samples'); n = 1
JAK2 = conditions: read-out: apparent Kd; compound concentrations:100 nM and 1000 nM (sheet 'Samples'); n = 1
RET = conditions: read-out: apparent Kd; compound concentrations:100 nM and 1000 nM (sheet 'Samples'); n = 1
BUB1 = conditions: read-out: apparent Kd; compound concentrations: 100 nM and 1000 nM (sheet 'Samples'), CATDS: 0.15968057437579899; n = 1
FN3K = conditions: read-out: apparent Kd; compound concentrations: 100 nM and 1000 nM (sheet 'Samples'), CATDS: 0.15794853926882399; n = 1
ICK = conditions: read-out: apparent Kd; compound concentrations: 100 nM and 1000 nM (sheet 'Samples'), CATDS: 0.184620648021635; n = 1
MAPKAPK2 = conditions: read-out: apparent Kd; compound concentrations: 100 nM and 1000 nM (sheet 'Samples'), CATDS: 0.25784854376508698; n = 1
BMP2K = conditions: read-out: apparent Kd; compound concentrations:100 nM and 1000 nM (sheet 'Samples'); n = 1
MAP3K1 = conditions: read-out: apparent Kd; compound concentrations:100 nM and 1000 nM (sheet 'Samples'); n = 1
MAP4K5 = conditions: read-out: apparent Kd; compound concentrations:100 nM and 1000 nM (sheet 'Samples'); n = 1
MAPK6 = conditions: read-out: apparent Kd; compound concentrations:100 nM and 1000 nM (sheet 'Samples'); n = 1
PIK3CD = conditions: read-out: apparent Kd; compound concentrations:100 nM and 1000 nM (sheet 'Samples'); n = 1
AXL = conditions: read-out: apparent Kd; compound concentrations: 100 nM and 1000 nM (sheet 'Samples'), CATDS: 0.14940898802630401; n = 1
CLK1 = conditions: read-out: apparent Kd; compound concentrations: 100 nM and 1000 nM (sheet 'Samples'), CATDS: 0.22469270721715301; n = 1
CLK2 = conditions: read-out: apparent Kd; compound concentrations: 100 nM and 1000 nM (sheet 'Samples'), CATDS: 0.32192475407013899; n = 1
CLK4 = conditions: read-out: apparent Kd; compound concentrations: 100 nM and 1000 nM (sheet 'Samples'), CATDS: 0.19159631348183601; n = 1
NTRK1 = conditions: read-out: apparent Kd; compound concentrations: 100 nM and 1000 nM (sheet 'Samples'), CATDS: 0.180805132487488; n = 1

With `Cn1cc(-c2ccc3c(c2)CCN3C(=O)Cc2ccccc2Cl)c2c(N)ncnc21` [GSK2608885A] as the compound, how does the potency estimated from few doses (AURKB; compound concentrations: 100 nM and 1000 nM (sheet 'Samples'), CATDS: 9.3884210166783694E-2) read?
Its potency estimated from few doses is 825 nM.

What about the potency estimated from few doses (CAMK2B; CATDS: 0.10460822503909301) of the same compound?
The potency estimated from few doses was 685 nM.

And the potency estimated from few doses (EIF2AK1)?
The potency estimated from few doses was 1790 nM.

And the potency estimated from few doses (MAP2K5)?
The potency estimated from few doses was 478 nM.

And the potency estimated from few doses (MAP3K4)?
The potency estimated from few doses was 1920 nM.

What about the potency estimated from few doses (MAP4K2) of the same compound?
The potency estimated from few doses was 1110 nM.

And the potency estimated from few doses (MAP4K3)?
The potency estimated from few doses was 1490 nM.

And the potency estimated from few doses (NEK2)?
The potency estimated from few doses was 1460 nM.

What about the potency estimated from few doses (PTK6) of the same compound?
The potency estimated from few doses was 781 nM.

And the potency estimated from few doses (RIPK3)?
Its potency estimated from few doses is 2280 nM.

What about the potency estimated from few doses (STK3) of the same compound?
The potency estimated from few doses was 2130 nM.

What about the potency estimated from few doses (STK4) of the same compound?
The potency estimated from few doses was 1370 nM.

What about the potency estimated from few doses (YES1) of the same compound?
The potency estimated from few doses was 1000 nM.

How did the potency estimated from few doses (AURKA) turn out when `Cc1[nH]nc2c1N=C(c1ccccc1F)c1cc(C#N)ccc1N2` [RO0275062-000] was run?
Its potency estimated from few doses is 496 nM.

And the potency estimated from few doses (AURKB; compound concentrations: 100 nM and 1000 nM (sheet 'Samples'), CATDS: 0.172202722003443)?
Its potency estimated from few doses is 492 nM.

What about the potency estimated from few doses (CDC42) of the same compound?
The potency estimated from few doses was 1240 nM.

What about the potency estimated from few doses (GSK3A) of the same compound?
The potency estimated from few doses was 88.7 nM.

And the potency estimated from few doses (GSK3B)?
The potency estimated from few doses was 143 nM.

Which results are given for `Nc1ncnc2occ(-c3ccc(NC(=O)Nc4cc(C(F)(F)F)ccc4F)cc3)c12` [GW770249A_KCGS]?
potency estimated from few doses (AURKB; compound concentrations:100 nM and 1000 nM (sheet 'Samples')): 1400 nM; potency estimated from few doses (DDR1): 122 nM; potency estimated from few doses (DDR2): 529 nM; potency estimated from few doses (EPHA7): 1760 nM; potency estimated from few doses (EPHB6): 1000 nM; potency estimated from few doses (FLT3): 215 nM; potency estimated from few doses (FLT4): 114 nM; potency estimated from few doses (JAK2): 871 nM; potency estimated from few doses (RET): 17.1 nM

With `CSc1ccc(-c2nc3n(c2-c2ccncc2)CCC3)cc1` [SKF-105561] as the compound, how does the potency estimated from few doses (BUB1) read?
The potency estimated from few doses was 2300 nM.

And the potency estimated from few doses (CAMK2B; CATDS: 0.32138183230231099)?
Its potency estimated from few doses is 557 nM.

And the potency estimated from few doses (FN3K)?
The potency estimated from few doses was 2370 nM.

What about the potency estimated from few doses (ICK) of the same compound?
The potency estimated from few doses was 1580 nM.

And the potency estimated from few doses (MAPKAPK2)?
The potency estimated from few doses was 803 nM.

Which results are given for `C[C@@H](Oc1cc(-n2cnc3ccc(OCC4CCN(C)CC4)cc32)sc1C(N)=O)c1ccccc1Cl` [GSK571989A]?
potency estimated from few doses (BMP2K): 1870 nM; potency estimated from few doses (MAP3K1): 1600 nM; potency estimated from few doses (MAP4K5): 1670 nM; potency estimated from few doses (MAPK6): 1540 nM; potency estimated from few doses (PIK3CD): 185 nM

How did the potency estimated from few doses (AXL) turn out when `CC(C)S(=O)(=O)N1CCN(Cc2ccc3c(c2)nc(NC(=O)c2ccsc2)n3C[C@H](O)c2ccccc2)CC1` [GW635815X] was run?
Its potency estimated from few doses is 1630 nM.

What about the potency estimated from few doses (CLK1) of the same compound?
The potency estimated from few doses was 606 nM.

What about the potency estimated from few doses (CLK2) of the same compound?
The potency estimated from few doses was 328 nM.

What about the potency estimated from few doses (CLK4) of the same compound?
The potency estimated from few doses was 843 nM.

What about the potency estimated from few doses (NTRK1) of the same compound?
Its potency estimated from few doses is 964 nM.
